ClpP mod: qHTS Assay for Activators of ClpP | ATP-dependent Clp protease proteolytic subunit (Bacillus subtilis (strain 168)), P80244 | hit rate 1.9% among 340,000 | Potency, µM (highest dose often 57.5 µM), for inactives: at the top dose activity change, negative = active | purified B. subtilis ClpP, FRET peptide cleavage, 20 min; active = well fitted falling curve with a large enough effect; inconclusive = small, poorly fitted or top-dose-only effect; inactive = no such curve, though single readings can be large or run the other way; also: potency is read from the fitted curve at half-maximal effect; the source files actives as falling curves though it sought activators and does not explain the sign; nearly all actives have a fitted effect of over 65% in size
Target sequence (P80244 whole entry, looked up): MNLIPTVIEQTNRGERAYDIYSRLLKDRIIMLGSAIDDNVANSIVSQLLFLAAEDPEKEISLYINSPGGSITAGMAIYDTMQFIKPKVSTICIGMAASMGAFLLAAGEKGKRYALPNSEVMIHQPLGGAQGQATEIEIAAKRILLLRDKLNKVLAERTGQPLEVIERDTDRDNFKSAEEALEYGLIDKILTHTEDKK
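Purified B. subtilis ClpP, 10 microg/mL final in Tris/HCl pH8 with KCl, BSA, glycerol and Tween-20, cleaved an Abz/nitrotyrosine-quenched decapeptide. Fluorescence (ex 320, em 430) was read at 0 and 20 min at room temperature. Delta was normalized to 5.8 microM ADEP and DMSO/no-enzyme controls.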
Akt phos inh: HTS Assay for Inhibitors of Akt Phophorylation: Primary Screen; Neuro2A IGF-stimulated pAkt S473 HTRF, 20 min; active compounds read low; activity change, % for hits at 50 µM; hit rate 0.32% among 360,000; in the data active = activity change below about -80%; inconclusive = mostly about -51% to -80%; also: % is scaled to controls: 0 for no effect and ±100 for the full control effect
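Neuro2A cells (4,500/well, DMEM with 0.5% FBS) were treated with compound at a single 50 µM final concentration, stimulated with 6 nM IGF for 20 min at 37 °C, and lysed. Phospho-Akt Ser473 was read by HTRF as 665/615 ratio ×10^4.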
RXFP1 antag: qHTS Assay for Antagonists of the Relaxin Receptor RXFP1. AID 1259400, 2018. activity change, negative = inhibition, % at 57.5 µM. Relaxin receptor 1 (Homo sapiens), Q9HBX9. hit rate 0.59% among 350,000. HEK293-RXFP1, relaxin-stimulated cAMP HTRF, 30 min; active compounds read low;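 active = activity change of -60% or lower, but not beyond a set lower limit; inconclusive = change between -60% and -40%, or beyond the set limit; inactive = change above -40%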; also: % is scaled to controls: 0 for no effect and ±100 for the full control effect
gsp agonist: qHTS for Agonist of gsp, the Etiologic Mutation Responsible for Fibrous Dysplasia/McCune-Albright Syndrome: qHTS | gsp mutant cells, cAMP HTRF, 30 min | Potency, µM (top dose mostly 76.9 µM), inactives show top-dose activation (cAMP increase), most hits filed as activators | hit rate 0.13% among 340,000 | AID 624287, 2012; active = well fitted activation curve with a large enough effect; inconclusive = small, poorly fitted or top-dose-only effect, or another doubt; inactive = no such curve, though single readings can be large or run the other way; cell line not stated here;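 also: phosphodiesterase inhibitor Ro 20-1724 added with compounds to block cAMP breakdown; potency is read from the fitted curve at half-maximal effect; nearly all actives have a fitted effect of over 60% in size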
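Cells stably selected in G418 were plated at 2000/well, grown 16-24 hr, then given compounds in DMSO with the PDE inhibitor […] (300 uM solution added) for 30 min at 37C; cAMP was read by HTRF.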
RXFP1 agonist: qHTS Assay for Agonists of the Relaxin Receptor RXFP1; hit rate 0.3% among 370,000; Relaxin receptor 1 (Homo sapiens), Q9HBX9; AID 2676, 2010; Potency, µM (top dose mostly 57.5 µM), without a hit: top-dose activation, hits mostly activators; HEK293T-RXFP1 cAMP TR-FRET, 30 min; response scale: percent of porcine relaxin response, buffer zero; active = well fitted activation curve with a large enough effect; inconclusive = small, poorly fitted or top-dose-only effect; also: potency is read from the fitted curve at half-maximal effect; % is scaled to controls: 0 for no effect and ±100 for the full control effect; nearly all actives have a fitted effect of over 60% in size
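Agonist response is measured as cAMP accumulation in an RXFP1-transfected HEK293T line under PDE4 inhibition. Values are scaled between buffer-only and 29 nM porcine relaxin, and EC50s come from standard Hill equation fits.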
gsp antagonist: qHTS for Antagonists of gsp, the Etiologic Mutation Responsible for Fibrous Dysplasia/McCune-Albright Syndrome: qHTS. gsp-mutant cells, cAMP HTRF, 30 min. Potency, µM (doses to about 76.9 µM), without a hit: at the highest dose activity change, negative = inhibition, actives largely listed as inhibitors. hit rate 0.4% among 340,000. AID 624288, 2012; calls by dose curve; cell line not stated here;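 also: intracellular cAMP measured with PDE inhibitor Ro 20-1724 present during compound exposure; potency is read from the fitted curve at half-maximal effect; % is scaled to controls: 0 for no effect and ±100 for the full control effect; nearly all actives have a fitted effect of over 65% in size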
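HTRF cAMP measurement after 30 min RT detection following 30 min, 37C compound treatment alongside […] (added as 300 uM solution) in G418-selected cells seeded at 2000/well and grown 16–24 h.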
Numbers without * were called inactive; i = inactive; ? = inconclusive; · = not tested or not shown; ! = not confirmed by another sample. This is a sample that favours compounds with a hit; in the whole collection about 2.7% have one here.

SMILES	ClpP mod	Akt phos inh	RXFP1 antag	gsp agonist	RXFP1 agonist	gsp antagonist
Oc1cccc2[nH]ccc12	·	·	-8.4	·	·	·
COC(=O)/C=C1\OCc2cccc(C)c21	0.9%	i	·	·	·	·
CCOc1cccc(C2/C(=C(/O)c3ccc4c(c3)CC(C)O4)C(=O)C(=O)N2CCN2CCOCC2)c1 (configuration not stated)	·	i	14.2	?	?	5.4%
Cc1[nH]nc2c1C(c1ccc(F)cc1)C1=C(CC(C)(C)CC1=O)N2 (configuration not stated)	25.1µM*	i	-2.9	0.0%	-0.3%	-6.9%
CCOC(=O)c1ccc(NC(=O)COc2cc3oc(=O)c(CC(C)O)c(C)c3cc2Cl)cc1 (configuration not stated)	-7.1%	i	12.2	-1.9%	-1.6%	4.3%
Cc1ccccc1-c1nnn(Cc2cccc(S(=O)(=O)N3CCOCC3)c2)n1	1.1%	i	1.0	2.9%	1.1%	35.5µM*
Cc1ccc(NC(=O)C(Cc2ccccc2)NS(=O)(=O)c2cccs2)cc1Cl (configuration not stated)	-8.4%	·	·	·	2.8%	·
CCc1cc2cccc(C)c2nc1SCC(=O)NC1CCCC1	·	i	-2.0	13.8%	?	-20.3%
CN(C1CCCCC1)S(=O)(=O)c1ccc(NC(=O)C2CCCCC2C(=O)O)cc1 (configuration not stated)	31.6µM*	i	0.5	0.2%	0.4%	2.3%
COc1cccc(NC(=O)Cn2c(=O)n(-c3ccccc3)c(=O)c3c2c2cc(OC)ccc2n3C)c1	4.4%	·	·	·	0.8%	·
CCC(C)Sc1cccc(-c2nc3cc(C)ccn3c2NC2CCCCC2)c1 (configuration not stated)	14.1µM*!	i	·	22.9%	·	-10.6%
CCOc1cc(S(=O)(=O)N(Cc2ccccc2)Cc2ccccc2)c(OCC)cc1-n1cnnn1	28.2µM*	i	-2.0	?	4.1%	-5.0%
Cc1cccc(NC(=O)C2=C(O)c3ccccc3N(C)S2(=O)=O)c1	2.9%	i	17.9	18.3%	-2.0%	25.1µM*
CN1CCCN(C2C3CC4CC(C3)CC2C4)CC1 (configuration not stated)	-0.7%	-120.9%*	1.2	-21.6%	0.2%	9.6%
COc1ccc(CN2C(=O)c3cccnc3C2=O)cc1S(=O)(=O)NC1CCCCC1C (configuration not stated)	0.1%	·	7.8	?	25.1µM*	8.9%
COc1ccc(-c2nc3ccccc3n2Cc2ccc(C)cc2)cc1	?	i	-22.0	6.1%	0.0%	-0.5%
Cc1nc2ccccn2c1/C(O)=C1\C(=O)C(=O)N(CCCn2ccnc2)C1c1ccncc1 (configuration not stated)	-1.5%	i	22.3	17.8µM*	5.4%	13.5%
O=C(OCC#CCSc1nnc(-c2cccc3ccccc23)o1)c1cccs1	28.2µM*!	i	0.0	-13.7%	2.5%	-8.8%
CC1(C)CC(=O)C2=C(C1)NC1=C(C(=O)c3ccccc31)C2c1cc([N+](=O)[O-])ccc1O (configuration not stated)	·	i	23.0	14.1µM*	?	-11.6%
Cc1cc(NC(=O)CSc2nnc(-c3cccc(Cl)c3)o2)no1	-2.3%	i	10.1	-6.3%	6.5%	-4.2%
O=C(O)CCc1ccc(-c2ccccc2)n1CC(=O)O	31.6µM*	i	4.5	-14.5%	-0.2%	6.3%
COc1cccc(CN2Cc3cccc4c3[C@H](C=CC4)CC2=O)c1	-19.7%	·	·	·	·	·
O=C(CNC(=O)c1ccccc1)Sc1ccccc1	·	i	-7.6	?	·	2.2%
COc1cc(CNCc2cccc3ccccc23)cc(OC)c1	2.2%	i	1.0	-13.3%	3.9%	50.1µM*
O=C(Cn1cc(C(=O)C2CCCCC2)c2ccccc21)Nc1ccccc1Cl	-2.0%	·	-24.4	·	3.9%	·
COc1ccc(CCn2c(N)c(C(=O)NCc3ccco3)c3nc4ccccc4nc32)cc1	31.6µM*	i	-0.4	-3.3%	4.3%	-5.3%
CCc1nnc(NC(=O)c2ccccc2NC(=O)C2CCN(C(=O)c3ccco3)CC2)s1	-11.5%	·	·	·	·	·
